For 49 compounds, Potency results are on record in PubChem BioAssay AID1159614 (National Center for Advancing Translational Sciences (NCATS), 2016).

The whole screen tested about 45,000 compounds, of which about 65 (0.1%) were called active. Entries that show only a call come without a potency. The call rests on the fitted dose curve; in most records, active means well fitted activation curve with a large enough effect; inconclusive means small, poorly fitted or top-dose-only effect; inactive means no such curve, though single readings can be large or run the other way. This excerpt belongs to a sample that is enriched for actives.
Potency means the concentration at half of the fitted maximal effect.

Chain of Galactocerebrosidase (Homo sapiens) (P54803 whole entry G286D): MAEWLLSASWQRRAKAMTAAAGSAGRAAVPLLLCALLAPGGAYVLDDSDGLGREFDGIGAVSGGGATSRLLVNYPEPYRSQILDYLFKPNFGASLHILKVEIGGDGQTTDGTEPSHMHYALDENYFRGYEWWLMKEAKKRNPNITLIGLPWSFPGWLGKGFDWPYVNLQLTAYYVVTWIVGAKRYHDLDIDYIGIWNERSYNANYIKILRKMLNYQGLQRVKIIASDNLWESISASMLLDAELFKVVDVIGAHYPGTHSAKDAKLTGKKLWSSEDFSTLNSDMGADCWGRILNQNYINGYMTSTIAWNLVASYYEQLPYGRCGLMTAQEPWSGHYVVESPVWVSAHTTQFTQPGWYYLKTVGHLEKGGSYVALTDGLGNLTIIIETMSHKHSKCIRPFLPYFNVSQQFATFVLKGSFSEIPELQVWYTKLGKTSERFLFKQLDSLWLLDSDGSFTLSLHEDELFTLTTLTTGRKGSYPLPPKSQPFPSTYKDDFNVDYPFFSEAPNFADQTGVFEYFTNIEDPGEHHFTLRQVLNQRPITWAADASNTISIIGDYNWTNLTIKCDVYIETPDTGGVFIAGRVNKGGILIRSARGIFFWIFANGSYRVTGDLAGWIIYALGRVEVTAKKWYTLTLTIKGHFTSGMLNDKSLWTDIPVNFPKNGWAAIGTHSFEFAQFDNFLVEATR

The experiment concerns the target Galactocerebrosidase (Homo sapiens) (UniProt P54803). Description: A Novel Cell-Based Assay to Identify Small Molecules for B -Galactocerebrosidase. Further: nearly all actives have a fitted effect of over 65% in size. To be noted: 145M-Twi-hGALC-G270D cells (Twitcher mouse brain line with human GALC G270D), HMU-beta-Gal fluorescence, 48 h; series mostly up to 57.5 µM. From the text: Lysosomal storage diseases (LSDs) are caused by genetic mutations in genes encoding proteins important for normal lysosomal function. Globoid cell leukodystrophy (GLD), mostly known as Krabbe disease, is a prototype of the neurological LSDs caused by deficiency of beta-galactocerebrosidase (GALC). In brain specimens of GLD patients, psychosine levels are substantially elevated. At elevated concentrations, psychosine becomes cytotoxic to neuronal cells, particularly to oligodendrocytes (OLG), neural cells responsible for myelin formation. Therefore, the biochemical disturbances in GLD are manifested by different degrees of brain demyelination resulting in a broad spectrum of neurological manifestations. Most of the FDA-approved therapies are based on enzyme replacement therapeutic (ERT) agents, which treat non-neurological symptoms of Gaucher disease, Fabry disease, few mucopolysaccharidoses and Pompe disease. Unfortunately, in GLD, a primarily neurological LSD, ERT agents, as large molecular weight molecules unable to cross the blood-brain barrier, which makes this an inefficacious therapeutic approach. In GLD, increasing the residual GALC activity just above the critical threshold (~10% of wild type enzymatic activity), the cytotoxic levels of psychosine will be reduced, avoiding the OLGs apoptosis and the subsequent demyelination process. This will translate in disease stabilization and amelioration of GLD patient symptoms.
A cell-based assay in 1,536-well plate format was developed to implement a quantitative high-throughput screening (qHTS) assay using GLD-disease relevant cells to identify small molecules that produce enhancements of the residual enzymatic activity levels of mutants GALC found and prevalent in GLD patients. Compounds that are active may therefore have some therapeutic application for GLD. After the treatment of live cells for a determined period, using a fluorescent GALC specific substrate, the mutant residual GALC activity is measured. This cell-based qTHS assay was used to screen part of the MLPCN library for small molecule able to increase the mutant GALC enzymatic activity. In this assay, increased fluorescent signal corresponds to enhanced levels of mutant GALC residual enzymatic activity. Activation is the desired outcome for this assay.
NIH Chemical Genomics Center [NCGC]
NIH Molecular Libraries Probe Centers Network [MLPCN]
Assay Submitter (PI): Gustavo Maegawa MD,PhD, University of Florida, Gainesville, FL
2)#Two cell lines were established for the assay: 145M-Twi-hGALC-G270D (brain-derived Twitcher cell line stably expressing human GALC-G270D) and 145M-Twi-hGALC-WT (same 145M-Twi stably expressing human GALC wild type). The Twitcher is the murine C57B/6 model for GLD with naturally occurring homozygous nonsense GALC mutation. The 145M-Twi cell line was established at Maegawa lab (Ribbens J et al 2014).
a.#Media: DMEM/F12 (1:1) with 10% fetal bovine-serum (FBS) with penicillin/streptomycin (PS-1X - 100 I.U./mL of penicillin+100 ug/mL of streptomycin).
b.#The 6-Hexadecanoylamino-4-methylumbelliferyl-b-D-galactoside (HMU-B-gal) substrate was prepared as per Wiederschain et al 1992. Using 20-mL borosilicate tubes, 2.20 mg of HMU-b-Gal was added in each tube to prepare substrate-film with a final air-nitrogen stream evaporation to remove all diluent solvents.
c.#The HMUb-Gal substrate buffer consists of 0.2 M Na2HPO4 (sodium phosphate dibasic)/ 0.1 M Citric Acid with the pH adjusted to 5.2 using HCl. Sodium Azide at 0.02% and Sodium Taurocholate (NaTC) at 1 mg/mL were added to this substrate buffer.
d.#The HMU-b-Gal stopping buffer consist of 0.5 M NaHCO3 (sodium bicarbonate) /0.5 M Na2CO3 (sodium carbonate). […] Triton X-100 at 0.25% was added.
4)#Preparation of HMU-b-Gal substrate tubes
Adding 18.6 mL of the HMUb-Gal substrate buffer to each 20-mL tube (2.20 mg of HMU-b-Gal) will reach a concentration of 0.2 mM. Vortex well the tube until the solution is fully homogenized (clear cloudy solution). […]
With `CC(C)C(=O)Nc1nc2c(s1)CC(C(C)(C)C)CC2` (centres undefined), the Potency entry was “inactive”.
The value for `Cc1ccc(CCNC(=O)C2CCN(c3nnc(-n4cccc4CNc4ccc(C)cc4)s3)CC2)cc1` was “inactive”.
As for `CCCCCn1c(=O)[nH]c2cc(C(=O)NCCN(C)CCCC)ccc2c1=O`, the Potency entry is “inactive”.
`COc1ccc(C)cc1Nc1nc2ccccc2c2nnc(C)n12`: the Potency entry is “inactive”.
The result for `Cc1ccc(NC(=O)CSc2nc3ccccc3c3nc(CCn4cncc4C)nn23)cc1F` reads “inactive”; that for `Cc1ccc(Cl)cc1N1CCN(C(=O)c2cnc3c(-c4ccc(F)cc4)c(C)nn3c2C)CC1`, “inactive”.
As to `COc1ccccc1/C=C/c1nc(C#N)c(NC(C)c2ccccc2)o1` (centres undefined), the Potency entry was “inactive”.
The result for `CC(=O)N1c2ccccc2CC1C(=O)N1CCN(c2ccc(F)cc2)CC1` (centres undefined) reads “inactive”; that for `CCN(CC)c1nn2c(=O)c(C(=O)NCCc3ccccc3)cnc2s1`, “inactive”; that for `COc1ccc(C2Sc3ccccc3NC3=C2C(=O)c2ccccc23)c(OC)c1OC` (centres undefined), “inactive”.
For `CC(=O)Nc1ccc2nc(SCCOc3cc(C)cc(C)c3)sc2c1`, the Potency entry is “inactive”.
The value for `Cc1ccc(S(=O)(=O)c2c(Nc3cccc(Cl)c3)sc(C(=O)c3ccc4c(c3)OCO4)c2N)cc1` was “inactive”.
The result for `COc1cc(NC(=O)c2nn(-c3ccc(C)cc3)c(=O)c3c2c2ccccc2n3C)cc(OC)c1OC` reads “inactive”; that for `CCOC(=O)c1ccccc1NC(=O)c1sc2nc(-c3ccc(F)cc3)cn2c1C`, “inactive”; that for `Cc1ccc(Cn2c(CCCNC(=O)C3CCCCC3)nc3ccccc32)cc1`, “inactive”.
`CCc1nccn1S(=O)(=O)c1cc(Br)ccc1Br`: the Potency result was “inactive”.
The result for `COc1ccc(OCCCn2c(C)nc3cc(C)c(C)cc32)cc1` reads “inactive”.
For `Cc1ccc(-n2ncc3c(=O)n(Cc4cccc(C(F)(F)F)c4)cnc32)cc1C`, the Potency result is “inactive”.
With `Cc1ccc2nc(COc3cccc(NC(=O)c4ccccc4Cl)c3)cc(=O)n2c1`, the Potency result is “inactive”.
The result for `COc1ccc(CNC(=O)c2ccc(NC(=O)N3CC4CCCN4c4ccccc43)cc2)cc1` (centres undefined) reads “inactive”; that for `Cc1ccc(C)c(NC(=O)C2CCCN(S(=O)(=O)c3cn(C)cn3)C2)c1` (centres undefined), “inactive”; that for `COc1cc(Cl)c(C)cc1Nc1nnc(-n2nc(C)cc2C)c2ccccc12`, “inactive”.
The result for `CCOC(=O)c1c(C)n(S(=O)(=O)c2ccc(C)cc2C)c2ccc(NS(=O)(=O)c3ccc(C)cc3C)cc12` reads “inactive”; that for `COC(=O)/C=C(/C)N`, “inactive”; that for `CCn1cc2nc(SCc3cccc(F)c3)n(CCc3ccccc3)c(=O)c2n1`, “inactive”.
For `COc1cccc(Cn2c(CNS(=O)(=O)c3ccc(Cl)s3)nc3cccnc32)c1`, the Potency entry is “inactive”.
For the compound `CCC(=O)N1c2ccccc2CC1C(=O)N1CCN(c2ccccc2)CC1` (centres undefined), the Potency entry was “inactive”.
`COc1cccc(NC(=O)c2ccc3nc(CCc4ccccc4)oc3c2)c1`: the Potency result was “inactive”.
As to `COc1ccccc1N1CCN(c2ncnc3onc(-c4cccc(Cl)c4)c23)CC1`, the Potency result is “inactive”.
The result for `COc1cccc(C(=O)NC(=O)Nc2ccc(-c3cc(C(F)(F)F)nn3-c3ccccc3)cc2)c1` reads “inactive”.
As to `COc1ccc(-c2ccc(=O)n(CC(=O)Nc3ccc(Br)cc3F)n2)cc1`, the Potency result is “inactive”.
The result for `Fc1ccccc1Oc1ncnc2c1oc1ccccc12` reads “inactive”; that for `COc1ccc(-c2cn3nc(N4CCCC(C(=O)NCCCOC(C)C)C4)sc3n2)cc1` (centres undefined), “inactive”.
The result for `CCOC(=O)c1ccc(NC(=O)CCn2cnnn2)cc1` reads “inactive”; that for `CC(C)(C)OC(=O)N1CCC(c2c(C(=O)Nc3ccc4c(c3)OCO4)cnn2-c2ccccc2)CC1`, “inactive”; that for `COc1ccc(Cl)cc1NC(=O)C(C)Sc1nc2c(c(=O)[nH]1)CCCC2` (centres undefined), “inactive”.
The value for `COC(=O)c1nc(Cl)c(Cl)nc1N` was “inactive”.
Take `O=C(CSc1oc(-c2ccco2)nc1S(=O)(=O)c1ccccc1)c1ccc(Cl)cc1`: the Potency entry is “inactive”.
The value for `O=c1[nH]c2cc(Br)ccc2n2cccc12` was “inactive”; that for `CN(Cc1ccccc1)c1ccc(-c2nc(-c3ccccc3)no2)cc1[N+](=O)[O-]` was “inactive”.
Regarding `COc1cc(NC(=O)CCn2nc(C)cc2C)cc(OC)c1OC`, the Potency entry was “inactive”.
Regarding `CCOC(=O)c1c(C)[nH]c(C)c1S(=O)(=O)NCC(=O)NCc1cccc(C)c1`, the Potency entry is “inactive”.
The value for `CCOc1ccc(OCC)c(NC(=O)c2cc(C)nc3c2c(C)nn3-c2cccc(Cl)c2C)c1` was “inactive”; that for `COc1ccc(-c2c(C)c3ccc(O)c(CN4CCCC4)c3oc2=O)cc1OC` was 39.8 µM (active).
Regarding `Cc1ccc(Oc2c(C(F)(F)F)oc3c(CN4CCCCC4)c(O)ccc3c2=O)cc1`, the Potency entry was “inactive”.
The value for `COc1ccc(-c2c(C)c3ccc(O)c(CN4CCN(C)CC4)c3oc2=O)cc1OC` was “inactive”; that for `O=C(NCc1ccccc1)c1cccc(NC(=O)N2CCSc3ncccc32)c1` was “inactive”.
The value for `CCCCN1C(=O)c2[nH]nc(-c3ccccc3O)c2C1c1cccc(OCc2ccccc2)c1` (centres undefined) was “inactive”; that for `O=C(NC1CC(=O)N(c2ccccc2)C1)c1ccco1` (centres undefined) was “inactive”.
